# Results: PubChem BioAssay AID1159580 (chemical genetic matrix, 2015)
# Out of some 5,500 compounds screened, about 2,000 (36%) were called active. About 18% were inconclusive and are not listed. The list shows a part of the results. Values without a mark were called inactive. No stated cut-off is given here; in the data, active means normalized growth mostly below about 0.91 (no sharp cut-off); inconclusive means no clear call, values can overlap the other calls; inactive means mostly above about 0.92.
# Experiment: chemical genetic growth profiling, strain panel (AID 1159580);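 further: tested at 20 µM; growth read once vehicle control cultures reached saturation at 30 °C; 1 = growth at the plate median or of vehicle wells; lower values mean less growth of the strain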
# Conditions: growth OD
smiles,measurement,setting,value
Cc1cc(/C=N/NC(N)=S)c2c(C)ccc(C(C)C)cc1-2,normalized growth,"S. cerevisiae deletion strains, locus YAL013W, strain DEP1, hits give low values",1.02
same,normalized growth,"S. cerevisiae deletion strains, locus YBR229C, strain ROT2, hits give low values",1.04
same,normalized growth,"S. cerevisiae deletion strains, locus YCL061C, strain MRC1, hits give low values",1.02
same,normalized growth,"S. cerevisiae deletion strains, locus YDL101C, strain DUN1, hits give low values",1.05
same,normalized growth,"S. cerevisiae deletion strains, locus YDL134C, strain PPH21, hits give low values",1.01
same,normalized growth,"S. cerevisiae deletion strains, locus YDR150W, strain NUM1, hits give low values",1
same,normalized growth,"S. cerevisiae deletion strains, locus YEL061C, strain CIN8, hits give low values",1.01
same,normalized growth,"S. cerevisiae deletion strains, locus YGR078C, strain PAC10, hits give low values",1.01
same,normalized growth,"S. cerevisiae deletion strains, locus YHR030C, strain SLT2, hits give low values",1.12
same,normalized growth,"S. cerevisiae deletion strains, locus YHR087W, strain rtc3, hits give low values",1.06
same,normalized growth,"S. cerevisiae deletion strains, locus YJR043C, strain POL32, hits give low values",1.01
same,normalized growth,"S. cerevisiae deletion strains, locus YJR075W, strain HOC1, hits give low values",1.02
same,normalized growth,"S. cerevisiae deletion strains, locus YLR039C, strain RIC1, hits give low values",1.02
same,normalized growth,"S. cerevisiae deletion strains, locus YLR058C, strain SHM2 (second series), hits give low values",1.03
same,normalized growth,"S. cerevisiae deletion strains, locus YLR085C, strain ARP6, hits give low values",1.03
same,normalized growth,"S. cerevisiae deletion strains, locus YLR262C, strain YPT6, hits give low values",1.02
same,normalized growth,"S. cerevisiae deletion strains, locus YML094W, strain GIM5, hits give low values",1.07
same,normalized growth,"S. cerevisiae deletion strains, locus YMR219W, strain ESC1, hits give low values",1.03
same,normalized growth,"S. cerevisiae deletion strains, locus YMR263W, strain SAP30, hits give low values",0.986
same,normalized growth,"S. cerevisiae deletion strains, locus YNL153C, strain GIM3, hits give low values",1.02
same,normalized growth,"S. cerevisiae deletion strains, locus YNL298W, strain CLA4 (second series), hits give low values",1.05
same,normalized growth,"S. cerevisiae deletion strains, locus YNL322C, strain KRE1, hits give low values",1.06 [resistant] (active)
same,normalized growth,"S. cerevisiae deletion strains, locus YNR030W, strain Alg12, hits give low values",1.08
same,normalized growth,"S. cerevisiae deletion strains, locus YPL055C, strain LGE1, hits give low values",1.04
same,normalized growth,"S. cerevisiae deletion strains, locus YPL241C, strain CIN2, hits give low values",1.01
same,normalized growth,"S. cerevisiae deletion strains, locus YPR135W, strain CTF4, hits give low values",1.17
same,normalized growth,"S. cerevisiae strains, strain wild type, hits give low values",1.02
